# Source: PubChem BioAssay AID1259418 (Broad Institute, 2018)
# Out of some 3,400 compounds screened, about 840 (25%) were called active. Not shown: some 11% with an inconclusive outcome. A selection follows. Entries with a potency or affinity are not part of this list. Unmarked numbers belong to inactive results.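 The calls were made as follows: active = fitted half-maximal concentration of signal decrease at or below twice the sample's top tested concentration; inconclusive = flat curve between -70 and -30 percent, or poor fit; inactive = flat within 30 percent, signal rise, or potency above limit.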
# Experiment: inhibitors of Toxoplasma growth in IFN-γ-primed HeLa – cell-based, ME49Luc, luciferase, 72 h, dose response (AID 1259418)
# Conditions: T. gondii ME49Luc in IFN-y HeLa, stronger effect = lower value, -100% = high-dose IFN-γ control wells; at 19.5 µM unless noted
row,Compound,max activity
1,CCc1ccccc1Nc1ncnc2c1cnn2-c1ccccc1,13.8% [at 10 µM]
2,COc1ccc(Cl)cc1S(=O)(=O)Nc1ccc(-c2nc(-c3ccc(C)c(C)c3)co2)cc1,41.1% [at 10 µM]
3,CN1c2ccc(-c3ccc(C#N)cc3)cc2[C@H]2[C@H](CCN2S(=O)(=O)c2ccc(F)cc2)[C@H]1CO,42.2% [at 10 µM]
4,CN1c2ccc(Br)cc2[C@H]2[C@H](CCN2S(=O)(=O)c2ccccc2F)[C@H]1CO,25% [at 9 µM]
5,COc1ccc(C#Cc2ccc3c(c2)[C@H]2[C@H](CCN2S(=O)(=O)c2ccccc2C)[C@H](CO)N3C)cc1,22.1% [at 10 µM]
6,COc1ccc2c(c1)NC1(CCN(C(=O)c3ccccc3C)CC1)c1cccn1-2,9.16% [at 0.68 µM]
7,CCc1cccc(NC(=O)COc2nc(C)nc3ccccc23)c1,15.1% [at 0.16 µM]
8,CCOc1ccc(-c2nc3c(s2)CN(S(=O)(=O)c2ccc(CC)cc2)CC3)cc1,33%
9,CCc1ccc(S(=O)(=O)N2CCC3(CCC(C(=O)N4CCCC4)O3)CC2)cc1 (centres undefined),19.6%
10,Cc1ccc(-c2coc(-c3ccc(NC(=O)c4ccc(Br)o4)cc3)n2)c(C)c1,29% [at 0.68 µM]
11,COc1ccc(CCC(=O)N2CCC(C(=O)NCCc3csc(-c4ccccc4)n3)CC2)cc1,22% [at 10 µM]
12,COc1ccc(-c2cnc3n2CCNC32CCN(C(=O)N3CCOCC3)CC2)cc1,31.8%
13,Cc1oc(-c2cccc(Cl)c2)nc1Cn1nnc(-c2nc(-c3ccccc3)no2)c1C,25.3%
14,CCCCNc1nc(-c2ccc(Cl)cc2)nc2ccccc12,12.4% [at 0.68 µM]
15,COc1ccc(-c2nc(NCC3CCN(Cc4ccccc4Cl)CC3)c3ccccc3n2)cc1,-15.1% [at 10 µM]
16,CC(C)CCNc1nc(-c2ccc(Cl)cc2)nc2ccccc12,-13.6% [at 0.35 µM]
17,COc1ccc(-c2nc(NCCN3CCC(C)CC3)c3ccccc3n2)cc1,14.8%
18,COc1ccc2[nH]cc(CCNC(=O)c3cc(-c4ccccn4)nc4ccccc34)c2c1,-12.8% [at 5 µM]
19,Cc1ccc(-c2coc(-c3ccc(NS(=O)(=O)c4ccc(Cl)cc4)cc3)n2)cc1C,40.5% [at 2.6 µM]
20,Cc1ccc(NC(=O)COc2nc(C)nc3ccccc23)c(Cl)c1,15.5% [at 0.68 µM]
21,COc1cc(OC)cc(-c2noc(-c3nnn(Cc4nc(-c5cccc(C)c5)oc4C)c3C)n2)c1,-7.99% [at 0.16 µM]
22,Cc1ccc(NC(=O)Nc2ccc(-c3nc(-c4ccc(C)cc4)co3)cc2)cc1,24% [at 5 µM]
23,CCc1cccc(-n2nnc(C(=O)N3CCC(N4CCCCC4)CC3)c2-c2cccnc2)c1,25.9% [at 0.68 µM]
24,COCC(=O)N1CCC2(CC1)CC1(CCN(CC(C)C)CC1)C(=O)N2C,34.4%
25,O=C1CC(c2ccncc2)C2(CCN(Cc3nccs3)CC2)N1 (centres undefined),22.8%

row,Compound,max activity
1,CCS(=O)(=O)N1CC[C@H]2[C@@H]1CCN2Cc1cnn(C)c1,27.1%
2,COc1ccc(-c2nc(Nc3ccc(OC)c(Cl)c3)c3ccccc3n2)cc1,16.4% [at 2.6 µM]
3,COc1ccc(-c2nc(Nc3cc(Cl)c(OC)cc3OC)c3ccccc3n2)cc1,18.3%
4,Cc1ccc(S(=O)(=O)N2CCC3(CC2)OC(C(=O)N(C)C)Cn2ccnc23)cc1 (centres undefined),40.3%
5,O=C(Nc1ccc2c(c1)OCO2)N1C[C@@H]2N[C@H](C1)C2c1ccc(C=Cc2ccccc2)cc1 (some centres undefined),116% [at 1.2 µM]
6,O=C(Nc1ccccc1F)N1C[C@@H]2N[C@H](C1)C2c1ccc(/C=C/c2ccccc2)cc1 (some centres undefined),85.7% [at 1.2 µM]
7,N#Cc1cccc(-c2ccc(C3[C@@H]4CN(C(=O)c5ccc6c(c5)OCO6)C[C@H]3N4)cc2)c1 (some centres undefined),17.9%
8,O=C(CN1CCOCC1)N1C[C@@H]2N[C@H](C1)C2c1ccc(/C=C/c2ccccc2)cc1 (some centres undefined),41.5% [at 10 µM]
9,N#Cc1ccc(-c2ccc([C@@H]3[C@H]4CNC[C@@H]3N4Cc3ccc4c(c3)OCO4)cc2)cc1,28.6% [at 10 µM]
10,O=C(C1CC1)N1C[C@@H]2N[C@H](C1)C2c1ccc(/C=C/c2ccccc2)cc1 (some centres undefined),92.7% [at 0.08 µM]
11,COc1ccccc1NC(=O)N1C[C@@H]2N[C@H](C1)C2c1ccc(/C=C/c2ccccc2)cc1 (some centres undefined),-98%
12,Cc1cccc(N2CCN(C(=O)c3ccc(-c4csc(C5CC5)n4)cc3)CC2C)c1 (centres undefined),40.1%
13,CCN1C(=O)CCc2cc(NC(=O)c3ccc(Br)o3)ccc21,15.9% [at 10 µM]
14,Cc1ccc(-c2coc(-c3ccc(NC(=O)Nc4ccccc4Br)cc3)n2)cc1,-10.7% [at 10 µM]
15,CCc1ccccc1NC(=O)CN1CCC2(CC1)N=C(c1cccc(Cl)c1)C(=O)N2,9.92%
16,Cn1c(=O)c(C(=O)NCc2ccccc2Cl)cc2cccnc21,196%
17,CCOc1ccc(-c2nc(CN(c3ccccc3C)S(=O)(=O)c3cccs3)c(C)o2)cc1OC,-13.1% [at 0.16 µM]
18,Cc1ccccc1N(Cc1nc(-c2ccc(OC(C)C)cc2)oc1C)S(=O)(=O)c1cccs1,4.55%
19,Cc1ccccc1N(Cc1nc(-c2cccc(Cl)c2)oc1C)S(=O)(=O)c1cccs1,-9.43% [at 5 µM]
20,CCOc1ccc(-c2nc(CN(c3ccccc3OCC)S(=O)(=O)c3cccs3)c(C)o2)cc1,6.64%
21,CCOC(=O)CSC1=Nc2ccccc2C2=NC(CC(=O)NCc3ccco3)C(=O)N12 (centres undefined),21.4% [at 1.35 µM]
22,COc1ccc(C(=O)Nc2ccc(-c3nc(-c4cc(C)ccc4C)co3)cc2)cc1,9.17%
23,COc1ccccc1C(=O)N1CCC2(CC1)Nc1ccc(C)c(C)c1-n1cccc12,-7.27% [at 1.35 µM]
24,CN1CCC(N2CCN(c3ncccc3-c3nnc(-c4ccc(Cl)cc4)o3)CC2)CC1,4.69%
25,Cc1ccc(NC(=O)Nc2ccc(-c3nc(-c4ccccc4)co3)cc2)cc1Cl,9.34%

row,Compound,max activity
1,CCOc1ccc(NC(=O)COc2nc(C)nc3ccccc23)cc1,30.4% [at 10 µM]
2,Cc1ccc2c(c1C)-n1cccc1C1(CCN(C(=O)COc3ccc(F)cc3)CC1)N2,-9.55% [at 0.16 µM]
3,Cc1ccc(-c2coc(-c3ccc(NC(=O)CC4CCCCC4)cc3)n2)cc1,-15.2%
4,COc1ccccc1N(Cc1nc(-c2ccccc2)oc1C)S(=O)(=O)c1cccs1,-5.51% [at 0.68 µM]
5,COc1ccccc1N(Cc1nc(-c2ccc(OC(C)C)cc2)oc1C)S(=O)(=O)c1cccs1,-8.76% [at 0.35 µM]
6,CCOc1ccccc1N(Cc1nc(-c2cccc(C)c2)oc1C)S(=O)(=O)c1cccs1,10.6%
7,CCOc1ccccc1N(Cc1nc(-c2cccc(Cl)c2)oc1C)S(=O)(=O)c1cccs1,6.9%
8,O=C(O)CN1C[C@H]2c3ccccc3C(OCC3CC3)[C@@H]2C1 (some centres undefined),42.3%
9,CCc1ccc2c(c1)cc(S(=O)(=O)c1ccccc1)c(=O)n2CC(=O)NC1CCCC1,14.3% [at 0.16 µM]
10,COc1ccc(-c2nc(Nc3ccc(C)c(F)c3)c3ccccc3n2)cc1,17.7% [at 2.6 µM]
11,O=C(Cn1cccc1-c1nc(-c2ccccc2)cs1)N1CCC2(CC1)OCCO2,-15.4% [at 2.6 µM]
12,COc1ccccc1N(Cc1nc(-c2ccccc2)oc1C)S(=O)(=O)c1ccccc1C,9.45% [at 5 µM]
13,Cc1csc([C@H]2C[C@H]3CCN(C(=O)c4cnccn4)C[C@@H]3O2)n1,48.1%
14,COc1ccc(-c2nc(C)c(-c3ccc(SCc4ccc(C(F)(F)F)cc4)nn3)s2)cc1,8.72% [at 2.6 µM]
15,CCCCC(=O)N1CCC2(CC1)Nc1cc(OC)ccc1-n1cccc12,14.1% [at 2.6 µM]
16,Cc1ccc(-c2nc(CN3CCN(C(=O)Nc4ccccc4Cl)CC3)c(C)o2)cc1,16.4% [at 2.6 µM]
17,O=C(CC1N=C2c3ccccc3N=C(SCc3ccccc3Cl)N2C1=O)NCc1ccccc1 (centres undefined),12.8% [at 2.6 µM]
18,O=C(CC1N=C2c3ccccc3N=C(SCc3ccccc3Cl)N2C1=O)NCc1ccc(F)cc1 (centres undefined),-7.22% [at 0.16 µM]
19,CCOC(=O)CSC1=Nc2ccccc2C2=NC(CC(=O)NCCc3ccccc3)C(=O)N12 (centres undefined),64.6%
20,O=C(CC1N=C2c3ccccc3N=C(SCc3cccc(Cl)c3)N2C1=O)NCc1ccc2c(c1)OCO2 (centres undefined),19.4% [at 10 µM]
21,O=C(CC1N=C2c3ccccc3N=C(SCc3ccc(Cl)cc3)N2C1=O)NCc1ccc(F)cc1 (centres undefined),15%
22,O=C(CC1N=C2c3ccccc3N=C(SCc3cccc(Cl)c3)N2C1=O)NCc1ccc(F)cc1 (centres undefined),30.2%
23,COc1ccccc1-c1nc(Cn2nnc(-c3nc(-c4ccc(Cl)cc4)no3)c2C)c(C)o1,9.29%
24,COc1ccc(C(=O)Nc2ccc(-c3nc(-c4ccc(C)cc4)co3)cc2)cc1OC,61.6% [at 10 µM]
